Test results published in PubChem BioAssay (Tox21).
Values joined by “and” are separate entries in the source; they are usually repeats but may differ in a detail not shown here. Equal values may be shown once. Records with an inconclusive call do not appear. Where a call stands in place of a potency, no number is given. Some structures have more than one record in an assay (separate samples or runs), and their calls can disagree. Active and inactive are the calls of the source. Calls follow the shape of the dose curve; as a rule, active = well fitted curve in the direction sought with a large enough effect in the repeat runs; inconclusive = weak or mixed curves; inactive = no such curve, though single readings can be large; an effect the other way counts as inactive or inconclusive.

What was measured:
[1] = Human pregnane X receptor (PXR) small molecule agonists, qHTS cell viability counter screen (AID 1346977); also: nearly all actives have a fitted effect of over 50% in size; also: potency is read from the fitted curve at half-maximal effect
In short: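 After a 5hr pre-incubation, PXR-Luc HepG2 cells received compounds plus positive control in DMSO and were kept 24hr at 37C. Cell viability was quantified by fluorescence from CellTiter-Fluor added for the final hour.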

[2] = Caspase-3/7 induction in HepG2 cells by small molecules, qHTS assay (AID 1346978); also: nearly all actives have a fitted effect of over 15% in size
In short: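 Caspase-3/7 induction was measured by Caspase-Glo 3/7 luminescence (30 min, room temperature) after a 17 hr compound exposure of wild-type HepG2 cells seeded at 2,000 per well and pre-incubated 5 hr.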

[3] = Caspase-3/7 induction in CHO-K1 cells by small molecules, qHTS cell viability counter screen (AID 1346979); also: nearly all actives have a fitted effect of over 35% in size; also: potency is read from the fitted curve at half-maximal effect
In short: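 Multiplexed with Caspase-Glo 3/7 in CHO-K1 cells, this counter screen added CellTiter-Fluor after 16hr of compound exposure and recorded fluorescence 1hr later.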

[4] = target: Nuclear receptor subfamily 1 group I member 2 (Homo sapiens) (UniProt O75469); assay: Human pregnane X receptor (PXR) small molecule agonists, qHTS assay (AID 1346982); also: nearly all actives have a fitted effect of over 35% in size; also: potency is read from the fitted curve at half-maximal effect
Nuclear receptor subfamily 1 group I member 2 (Homo sapiens), sequence (O75469 whole entry, looked up): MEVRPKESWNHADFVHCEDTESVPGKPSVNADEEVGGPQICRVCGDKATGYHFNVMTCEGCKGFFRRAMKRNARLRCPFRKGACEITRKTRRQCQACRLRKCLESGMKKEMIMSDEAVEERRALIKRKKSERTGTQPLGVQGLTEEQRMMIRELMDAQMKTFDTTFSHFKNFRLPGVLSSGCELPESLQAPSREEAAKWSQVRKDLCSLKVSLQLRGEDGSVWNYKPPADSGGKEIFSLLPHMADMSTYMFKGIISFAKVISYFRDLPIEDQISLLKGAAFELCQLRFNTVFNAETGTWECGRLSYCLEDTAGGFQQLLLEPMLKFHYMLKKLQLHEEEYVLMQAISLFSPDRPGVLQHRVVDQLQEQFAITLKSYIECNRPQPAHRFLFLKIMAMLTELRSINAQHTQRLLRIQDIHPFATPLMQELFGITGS
In short: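 Tox21 qHTS; PXR-Luc HepG2; compounds pinned from DMSO; 24 hr, 37 C; ONE-Glo luciferase detection, 30 min room temperature.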

[5] = target: Nuclear receptor subfamily 1 group I member 2 (Rattus norvegicus) (UniProt Q9R1A7); assay: Rat pregnane X receptor (rPXR) activation by small molecules, qHTS assay (AID 1346983); conditions: rPXR luciferase reporter cells, One-Glo luminescence, 24 h; max activation: stronger effect = higher value; also: nearly all actives have a fitted effect of over 20% in size
Nuclear receptor subfamily 1 group I member 2 (Rattus norvegicus), sequence (Q9R1A7 whole entry, looked up): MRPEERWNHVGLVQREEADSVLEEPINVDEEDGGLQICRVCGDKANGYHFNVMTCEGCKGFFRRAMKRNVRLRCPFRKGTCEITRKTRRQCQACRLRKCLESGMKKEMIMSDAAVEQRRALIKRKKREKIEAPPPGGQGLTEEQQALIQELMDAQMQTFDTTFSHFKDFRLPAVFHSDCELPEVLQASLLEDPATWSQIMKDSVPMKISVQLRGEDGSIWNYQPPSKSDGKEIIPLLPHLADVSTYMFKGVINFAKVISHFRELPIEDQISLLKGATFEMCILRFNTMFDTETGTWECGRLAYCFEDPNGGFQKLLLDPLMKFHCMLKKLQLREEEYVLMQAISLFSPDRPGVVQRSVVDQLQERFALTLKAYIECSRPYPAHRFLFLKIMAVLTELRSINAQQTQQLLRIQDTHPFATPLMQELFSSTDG
In short: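 Luminescent readout (One-Glo luciferase, 30 min room temperature) followed 24 hr compound treatment at 37 C of rPXR cells plated 2,000 per well and preincubated 5hr; qHTS format with compounds delivered in DMSO.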

[6] = target: Nuclear receptor subfamily 1 group I member 2 (Homo sapiens) (UniProt O75469); assay: CYP3A4 induction through human pregnane X receptor (PXR) by small molecules, qHTS assay (AID 1346984); also: nearly all actives have a fitted effect of over 40% in size
In short: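 Cells (DPX-2; HepG2 with PXR element plus CYP3A4-promoter luciferase) settled 5hr, then were treated 24hr at 37C. A 3hr, 3uM-final Luciferin-IPA step preceded luminescence measurement with One-Glo.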

[7] = target: Nuclear receptor subfamily 1 group I member 2 (Homo sapiens) (UniProt O75469); assay: Human pregnane X receptor (PXR) activation by small molecules, qHTS assay (AID 1346985); also: nearly all actives have a fitted effect of over 40% in size; also: potency is read from the fitted curve at half-maximal effect
In short: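 DPX-2 cells (HepG2 co-transfected with a PXR response element and a CYP3A4-promoter luciferase construct) were seeded at 2,000 per well, rested 5 hr at 37C, then exposed to DMSO-dissolved compounds for 24 hr. Activation was read as luciferase luminescence.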

[8] = target: Cytochrome P450 2D6 (Homo sapiens) (UniProt P10635); assay: Cytochrome P450 Family 2 Subfamily D Member 6 (CYP2D6) small molecule antagonists: luciferase reporter qHTS assay (AID 1671196); also: nearly all actives have a fitted effect of over 50% in size; also: potency is read from the fitted curve at half-maximal effect
Cytochrome P450 2D6 (Homo sapiens), sequence (P10635 whole entry, looked up): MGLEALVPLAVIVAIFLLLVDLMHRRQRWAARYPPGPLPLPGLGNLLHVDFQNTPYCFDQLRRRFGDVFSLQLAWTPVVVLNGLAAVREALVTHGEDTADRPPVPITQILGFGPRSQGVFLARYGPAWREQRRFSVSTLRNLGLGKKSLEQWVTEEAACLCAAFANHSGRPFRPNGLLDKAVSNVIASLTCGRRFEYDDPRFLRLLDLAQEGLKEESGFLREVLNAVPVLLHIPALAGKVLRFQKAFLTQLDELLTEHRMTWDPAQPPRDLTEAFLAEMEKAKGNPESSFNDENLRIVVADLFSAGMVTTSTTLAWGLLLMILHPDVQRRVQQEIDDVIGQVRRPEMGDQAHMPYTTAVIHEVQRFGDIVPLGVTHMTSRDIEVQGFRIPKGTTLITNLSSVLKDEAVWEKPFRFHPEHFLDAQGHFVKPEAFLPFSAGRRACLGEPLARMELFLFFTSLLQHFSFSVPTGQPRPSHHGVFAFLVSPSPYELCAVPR
In short: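 Room-temperature luminescent CYP2D6 activity assay: compound preincubated 10 min with enzyme–substrate mix, NADPH-initiated reaction 1 h, detection reagent 20 min before reading.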

[9] = Caspase-3/7 induction in HepG2 cells by small molecules, qHTS cell viability counter screen (AID 1346981); also: series mostly up to about 92 µM; nearly all actives have a fitted effect of over 30% in size
In short: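 After a 5-hr attachment period at 37 C and 5% CO2, wild-type HepG2 cells received compounds in DMSO. Sixteen hours later CellTiter-Fluor was dispensed and the fluorescent signal quantified after a further hour.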

[10] = Caspase-3/7 induction in CHO-K1 cells by small molecules, qHTS assay (AID 1346980); also: nearly all actives have a fitted effect of over 15% in size
In short: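 Luminescent Caspase-Glo 3/7 read (30min, room temperature) quantified apoptosis induction. Cells were wild-type CHO-K1, treated with compound for 17hr at 37 C and 5% CO2.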

Row | SMILES | Potency [1] | Potency [2] | Potency [3] | Potency [4] | max activation [5] | Potency [6] | Potency [7] | Potency [8] | Potency [9] | Potency [10]
1 | O=C(Nc1ccc(Cl)cc1)Nc1ccc(Cl)c(Cl)c1 | 7.08 µM (active) and 12.2 µM (active) and 13.3 µM (active) | inactive | 19.2 µM (active) and 17.2 µM (active) and 18.8 µM (active) | 7.66 µM (active) | -13.1% (inactive) | inactive | inactive | inactive |  | 
2 | CCC(C)(O)CCCC(C)C (configuration not stated) | inactive | inactive | inactive | inactive |  |  |  | inactive | inactive | 
3 | CCOC(=O)C(C#N)=C(c1ccccc1)c1ccccc1 | inactive | inactive |  | 24.3 µM (active) and 11.9 µM (active) |  |  | 12.6 µM (active) | inactive | inactive | inactive
4 | CN(C)c1nc(N(C)C)nc(N(C)C)n1 | inactive | inactive |  |  |  |  |  |  |  | inactive
5 | CCCCOCCOCCOCCO | inactive | inactive | inactive | inactive |  |  |  | inactive | inactive | 
6 | CCOCCOCCO | inactive | inactive | inactive | inactive |  |  |  | inactive | inactive | 
7 | CCC(C)c1ccccc1O (configuration not stated) | inactive | inactive |  | inactive |  |  |  | inactive | inactive | inactive
8 | CCC(C)OC(=O)c1ccc(O)cc1 (configuration not stated) | inactive | inactive | inactive | 69 µM (active) and 54.5 µM (active) |  |  |  | 63.3 µM (active) | inactive | 
9 | COC(=O)CCC(=O)OC | inactive | inactive |  | 56 µM (active) and inactive |  |  |  | inactive | inactive | inactive
10 | C[Si](C)(C)O[Si](C)(C)C | inactive | inactive | inactive | 68.2 µM (active) and inactive | -1.76% (inactive) | inactive | inactive | inactive | inactive | 
11 | O=C(c1ccccc1)c1ccccc1O | inactive | inactive | inactive | inactive |  |  |  | 40.9 µM (active) |  | 
12 | CCCCOCCOCCO | inactive | inactive |  | inactive |  |  |  | inactive | inactive | inactive
13 | c1ccncc1 | inactive | inactive | inactive | inactive |  |  |  | inactive |  | inactive
14 | Cc1[nH]c(=O)c(C#N)cc1-c1ccncc1 | inactive | inactive |  | 1.37 µM (active) | 1.02% (inactive) | inactive | inactive | inactive | inactive | inactive
15 | O=C(Nc1ccc([N+](=O)[O-])cc1Cl)c1cc(Cl)ccc1O | 1.22 µM (active) and 1.46 µM (active) | inactive | 2.17 µM (active) and 2.59 µM (active) | 686 nM (active) and 291 nM (active) |  |  |  | inactive |  | inactive
16 | O=[N+]([O-])c1ccc2c(c1)Cc1ccccc1-2 | inactive | inactive |  | 48.5 µM (active) and 54.5 µM (active) |  |  |  | inactive | inactive | inactive
17 | O=C(c1ccccc1)c1ccc(O)cc1O | inactive | inactive |  | 62.3 µM (active) and 61.1 µM (active) |  |  |  | 8.12 µM (active) and 20 µM (active) | inactive | inactive
18 | Nc1ncn([C@@H]2O[C@H](CO)[C@@H](O)[C@H]2O)c(=O)n1 | 3.06 µM (active) and 3.76 µM (active) | inactive | 2.17 µM (active) and 2.98 µM (active) | 4.33 µM (active) and 10.6 µM (active) | -11.1% (inactive) | inactive | inactive | inactive |  | 
19 | CN(C)C(=N)N=C(N)N | inactive | inactive | inactive |  | -2.9% (inactive) |  |  |  | inactive | 
20 | CCC(C)CO (configuration not stated) | inactive | inactive |  | inactive |  |  |  | inactive | inactive | inactive
21 | Cc1ccc(C(=O)c2cc(O)c(O)c([N+](=O)[O-])c2)cc1 | 21.7 µM (active) | inactive | 43.3 µM (active) |  |  |  |  | inactive |  | inactive
22 | CCCCCCCCCC(=O)OC | inactive | inactive | inactive | 47.7 µM (active) and inactive |  |  |  | inactive | inactive | 
23 | O=C1c2cccc(O)c2C(=O)c2c(O)cccc21 | inactive | inactive | inactive | inactive | -1.61% (inactive) | inactive | inactive | inactive | inactive | 
24 | CCCCNS(=O)(=O)c1ccccc1 | inactive | inactive | inactive |  |  |  |  | inactive |  | inactive
25 | CC(C)OB(OC(C)C)OC(C)C | inactive | inactive |  | inactive |  |  |  | inactive | inactive | inactive
26 | c1ccc(Nc2ccccc2)cc1 | inactive | inactive | inactive | 61.1 µM (active) and inactive |  |  |  | inactive |  | 
